TIM10 inh = growth inhibitors of isogenic TIM10 control yeast, primary screen, counter-screen for tim10-1 yeast inhibitor project, luminescence, uHTS | S. cerevisiae TIM10 strain growth, BacTiter-Glo luminescence, 24 h | AID 463195, 2010 | hit rate 1.4% among 330,000 | inhibition, % at 10 µM;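 active = inhibition of 40% or more at the single tested concentration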;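 also: wild-type TIM10 isogenic control strain grown at permissive 25 °C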
tim10-1 inh = growth inhibitors of tim10-1 mutant yeast, primary screen, luminescence, uHTS; inhibition, % at 20 µM; hit rate 2.2% among 330,000; S. cerevisiae tim10-1 ts strain growth, BacTiter-Glo, 24 h; AID 463190, 2010;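 active = inhibition of at least 40%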;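 also: mutant grown at 25 °C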
tim23-1 inh = growth inhibitors of tim23-1 mutant yeast, primary screen, luminescence, uHTS; S. cerevisiae tim23-1 growth, BacTiter-Glo luminescence, 24 h; inhibition, % at 20 µM; hit rate 1.3% among 330,000;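 active = growth inhibition of the mutant yeast at or above 50%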;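 also: temperature-sensitive mutant grown at 25 °C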
PfHsp90 set2 = growth inhibition of PfHsp90-expressing yeast, primary screen, antimalarial PfHsp90 inhibitor project, S. cerevisiae, BacTiter-Glo luminescence, single point, set 2 | BacTiter-Glo ATP, 48 h; yeast lacking PDR1 and PDR3 efflux regulators | inhibition, % at 9.4 µM | hit rate 0.32% among 310,000 | AID 504621, 2011;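 active = every replicate shows inhibition above about 80%, whatever the replicate mean, limit read from the data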
SKKanGAS inh = S. pyogenes SKKanGAS growth inhibitors in kanamycin, primary screen, streptokinase expression inhibitor project, SKKanGAS strain, BacTiter-Glo luminescence; 6 h; inhibition, % at 7.5 µM; hit rate 1.3% among 300,000; AID 1662, 2009;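 active = mean replicate score, as percent of positive control median, at least 50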;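 also: strain carries kanamycin resistance gene driven by streptokinase promoter and grows in 40 µg/ml kanamycin; loss of luminescence reflects streptokinase promoter inhibition or plain growth inhibition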
EBI2 block = EBI2 receptor antagonists, beta-arrestin recruitment, primary screen, cell-based, luminescence, 7a,25-OHC stimulation, uHTS | G-protein coupled receptor 183 (Homo sapiens), P32249 | inhibition, % at 5 µM | hit rate 0.81% among 360,000 | AID 651636, 2012 | 7a,25-OHC stimulated; in the data active = inhibition above about 38%;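 also: enzyme fragment complementation signal reports receptor beta-arrestin coupling in cells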
Target sequence (P32249 whole entry, looked up, the tested form may be a part): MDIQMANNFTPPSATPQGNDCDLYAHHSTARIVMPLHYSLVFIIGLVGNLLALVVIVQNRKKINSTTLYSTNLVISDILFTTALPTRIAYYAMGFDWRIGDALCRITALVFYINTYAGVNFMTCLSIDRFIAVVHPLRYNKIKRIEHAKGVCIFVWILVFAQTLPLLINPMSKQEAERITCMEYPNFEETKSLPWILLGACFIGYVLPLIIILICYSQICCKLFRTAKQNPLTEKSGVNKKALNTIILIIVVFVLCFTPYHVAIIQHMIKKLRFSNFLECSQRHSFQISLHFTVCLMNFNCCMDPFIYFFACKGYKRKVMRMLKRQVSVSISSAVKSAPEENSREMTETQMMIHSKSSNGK
TIM10 conf = growth inhibitors of wild-type TIM10 yeast, confirmation, counter-screen for tim10-1 synthetic lethality project, single concentration, luminescence, S. cerevisiae; shares compounds with TIM10 inh; S. cerevisiae tim10 strain growth, BacTiter-Glo luminescence, 24 h; inhibition, % at 10 µM; hit rate 63% among 4,600;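 active = inhibition of yeast growth at or above a set limit in either of two replicates at 10 µM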; also: this counterscreen used the strain with wild-type TIM10
Numbers stand for hits. A selection: hits, their analogues and other compounds. The true share with any hit is near 4.7%.

`Cc1cc2[nH]c3c(c[n+](C)c4ccccc34)c2cc1C` gave TIM10 inh 66, tim10-1 inh inactive, tim23-1 inh inactive, PfHsp90 set2 inactive, SKKanGAS inh inactive, EBI2 block inactive and TIM10 conf 59.
CCC1CCC(NC(=O)Nc2cccc(OC)c2)CC1 (configuration not stated) was read as TIM10 inh 45, tim10-1 inh inactive, tim23-1 inh inactive, PfHsp90 set2 inactive, SKKanGAS inh inactive, EBI2 block inactive and TIM10 conf inactive.
For Cc1cc(C)nc(SCC(=O)Nc2sc3c(c2C#N)CCC(C)C3)n1 (configuration not stated) the results were TIM10 inh inactive, tim10-1 inh inactive, tim23-1 inh inactive, PfHsp90 set2 inactive, SKKanGAS inh inactive and EBI2 block inactive.
For COc1ccc(C(=O)Oc2ccc(C)cc2)cc1S(=O)(=O)N1CCOCC1 the results were EBI2 block inactive.
O=C(Nc1ccc2c(c1)nc1n2CCSC1)c1ccco1 was read as TIM10 inh 60, tim10-1 inh inactive, tim23-1 inh inactive, SKKanGAS inh inactive, EBI2 block inactive and TIM10 conf 53.
Screening COc1cc(NC(=O)c2ccccc2)cc(OC)c1 returned TIM10 inh 67.7, tim10-1 inh inactive, tim23-1 inh inactive, PfHsp90 set2 inactive, SKKanGAS inh inactive, EBI2 block inactive and TIM10 conf 46.3.
O=C(NNc1ccc(F)cc1F)c1c(F)cccc1Cl was read as TIM10 inh inactive, tim10-1 inh inactive, tim23-1 inh inactive, PfHsp90 set2 inactive, SKKanGAS inh inactive and EBI2 block inactive.
For COc1ccc(Nc2nccc(N(C)C)c2C#N)cc1 the results were TIM10 inh 55, tim10-1 inh inactive, tim23-1 inh inactive, PfHsp90 set2 inactive, SKKanGAS inh inactive, EBI2 block inactive and TIM10 conf inactive.
O=C(CCl)c1ccc2c(c1)CCN2C(=O)C1CC1 was read as TIM10 inh 60.5, tim10-1 inh inactive, tim23-1 inh inactive, SKKanGAS inh inactive and TIM10 conf 73.7.
CN(C)c1nc(N)ncc1-c1ccc(Oc2ccccc2)cc1 was read as TIM10 inh inactive, tim10-1 inh inactive, tim23-1 inh inactive, PfHsp90 set2 inactive, SKKanGAS inh inactive and EBI2 block inactive.
CN(C)c1ccc(NC(=O)c2ccc(Cn3cc([N+](=O)[O-])cn3)cc2)cc1 was read as TIM10 inh inactive, tim10-1 inh inactive, tim23-1 inh inactive, PfHsp90 set2 inactive, SKKanGAS inh inactive and EBI2 block inactive.
For O=C(O)c1cccc2c1C(=O)c1ccccc1-2 the results were TIM10 inh inactive, tim10-1 inh inactive, tim23-1 inh inactive, PfHsp90 set2 inactive, SKKanGAS inh inactive and EBI2 block inactive.
Screening CCOC(=O)[C@]12CCCC=C1N(CCC1=CCCCC1)C(=O)[C@H](CC(=O)NCC1CCCCC1)C2 returned EBI2 block inactive.
Screening CCOP(=O)(OCC)C(C)(C)NC(=O)Nc1ccc(Cl)c(Cl)c1 returned TIM10 inh inactive, tim10-1 inh inactive, tim23-1 inh inactive, PfHsp90 set2 inactive, SKKanGAS inh inactive and EBI2 block inactive.
O=C(Nc1cccc2cccnc12)c1ccc2sc([C@@H]3O[C@H](CO)[C@H](O)[C@H](O)[C@H]3O)nc2c1 was read as EBI2 block inactive.
`O=S(=O)(Cc1ccc(Cl)cc1)N1CCCC1` gave TIM10 inh inactive, tim10-1 inh inactive, tim23-1 inh inactive, PfHsp90 set2 inactive, SKKanGAS inh inactive and EBI2 block inactive.
For CC(=O)Nc1cccc(Oc2ncnc3scc(-c4ccccc4)c23)c1 the results were TIM10 inh 48, tim10-1 inh inactive, tim23-1 inh inactive, PfHsp90 set2 inactive, SKKanGAS inh inactive, EBI2 block inactive and TIM10 conf inactive.
`CCOC(=O)c1cc2c(ccc3ccccc32)oc1=O` gave TIM10 inh 47, tim10-1 inh inactive, tim23-1 inh inactive, PfHsp90 set2 inactive, SKKanGAS inh inactive, EBI2 block inactive and TIM10 conf 49.
Cc1c(Cl)cccc1NC(=S)NCCC(c1ccccc1)c1ccccc1 was read as TIM10 inh 50, tim10-1 inh inactive, tim23-1 inh inactive, PfHsp90 set2 inactive, SKKanGAS inh 79, EBI2 block inactive and TIM10 conf inactive.
`O=c1c(-c2nnc(SCc3ccc(Cl)c(Cl)c3)o2)cccn1Cc1ccccc1` gave TIM10 inh 43, tim10-1 inh inactive, tim23-1 inh inactive, PfHsp90 set2 inactive, SKKanGAS inh inactive, EBI2 block inactive and TIM10 conf 30.
`O=C(CCNC(=O)c1ccc([N+](=O)[O-])cc1)Oc1ccc(F)c(F)c1` gave TIM10 inh inactive, tim10-1 inh inactive, tim23-1 inh inactive, PfHsp90 set2 inactive and EBI2 block inactive.
`CCN(CC(=O)Nc1c(F)cccc1F)C(=O)/C=C/c1ccc(Br)s1` gave TIM10 inh inactive, tim10-1 inh inactive, tim23-1 inh inactive, SKKanGAS inh inactive and EBI2 block inactive.
COC(=O)CCN1CCC2CC1c1cc(Cl)ccc12 (configuration not stated) was read as PfHsp90 set2 inactive and EBI2 block inactive.
`COC(=O)CSc1nc(-c2ccccc2)c2c(c1C#N)CCCC2` gave TIM10 inh 41, tim10-1 inh inactive, tim23-1 inh inactive, PfHsp90 set2 inactive, SKKanGAS inh inactive, EBI2 block inactive and TIM10 conf inactive.
For O=c1c2ccccc2sn1-c1ccc(Cl)cc1 the results were EBI2 block inactive.
COc1cc(S(=O)(=O)n2cnc3ccccc32)ccc1Br was read as TIM10 inh inactive, tim10-1 inh inactive, tim23-1 inh inactive, PfHsp90 set2 inactive, SKKanGAS inh inactive and EBI2 block inactive.
For N=c1oc2ccc3ccccc3c2cc1C(N)=S the results were TIM10 inh 42, tim10-1 inh inactive, tim23-1 inh inactive, PfHsp90 set2 inactive, SKKanGAS inh inactive, EBI2 block inactive and TIM10 conf 39.
`CCn1c(C)cs/c1=N\C(=S)Nc1ccccc1C` gave TIM10 inh 41, tim10-1 inh inactive, tim23-1 inh inactive, PfHsp90 set2 inactive, SKKanGAS inh inactive, EBI2 block inactive and TIM10 conf inactive.
